The text below walks through data of article PMC4336329 (PLoS ONE, 2015).

Each structure is given as a SMILES string. The whole screen tested about 310,000 compounds, of which about 2,200 (0.71%) showed an effect of 50% or more. Effects have a minus sign here. Many of the other results were omitted from the sample, so strong results are more common in it than they were.

Sequence of human ether-à-go-go-related gene (hERG) potassium channel (Q12809 whole entry, looked up): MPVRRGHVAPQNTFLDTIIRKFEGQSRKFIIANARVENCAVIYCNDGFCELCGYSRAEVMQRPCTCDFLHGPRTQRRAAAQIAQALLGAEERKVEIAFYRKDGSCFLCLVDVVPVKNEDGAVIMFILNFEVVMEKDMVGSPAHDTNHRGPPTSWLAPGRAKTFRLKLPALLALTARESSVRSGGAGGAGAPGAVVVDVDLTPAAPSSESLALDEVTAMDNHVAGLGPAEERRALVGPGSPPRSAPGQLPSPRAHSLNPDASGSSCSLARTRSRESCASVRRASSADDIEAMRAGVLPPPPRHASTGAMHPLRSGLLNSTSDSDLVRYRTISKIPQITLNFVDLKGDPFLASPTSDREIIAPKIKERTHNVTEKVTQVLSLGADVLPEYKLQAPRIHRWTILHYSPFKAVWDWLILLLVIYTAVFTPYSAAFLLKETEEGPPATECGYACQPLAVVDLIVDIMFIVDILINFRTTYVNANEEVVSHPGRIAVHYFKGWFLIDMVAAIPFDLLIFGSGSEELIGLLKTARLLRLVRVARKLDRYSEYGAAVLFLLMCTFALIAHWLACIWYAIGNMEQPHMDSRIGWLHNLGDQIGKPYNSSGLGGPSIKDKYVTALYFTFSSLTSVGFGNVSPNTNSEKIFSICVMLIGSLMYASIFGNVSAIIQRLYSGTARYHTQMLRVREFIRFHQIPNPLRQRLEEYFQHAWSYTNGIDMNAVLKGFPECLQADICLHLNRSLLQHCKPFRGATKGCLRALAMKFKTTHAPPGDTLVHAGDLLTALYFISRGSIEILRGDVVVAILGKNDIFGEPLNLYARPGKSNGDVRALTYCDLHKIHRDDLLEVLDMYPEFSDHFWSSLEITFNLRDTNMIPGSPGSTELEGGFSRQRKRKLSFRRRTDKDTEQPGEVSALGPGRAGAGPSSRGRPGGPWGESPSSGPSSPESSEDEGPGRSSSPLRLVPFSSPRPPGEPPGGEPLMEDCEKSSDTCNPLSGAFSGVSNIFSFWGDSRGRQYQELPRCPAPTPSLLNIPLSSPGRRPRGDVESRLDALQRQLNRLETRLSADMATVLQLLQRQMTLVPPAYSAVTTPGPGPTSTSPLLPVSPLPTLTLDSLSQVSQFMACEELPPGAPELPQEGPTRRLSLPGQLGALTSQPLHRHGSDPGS

This experiment addresses human ether-à-go-go-related gene (hERG) potassium channel (human, UniProt Q12809). Kind of experiment: primary screen, population patch clamp on CHO cells stably expressing hERG; higher = less effect of the substance.
Consider `CCCCn1c(N)c(N(CC(C)C)C(=O)C2CCN(S(=O)(=O)c3ccc(C)cc3C)CC2)c(=O)[nH]c1=O`, for which the “hERG current change (%, negative = inhibition) at 1uM” value is on record as 2.62%.

In the case of `CCOc1ccccc1Nc1nc(N)nc(CN(C)C2CCCCC2)n1`, the “hERG current change (%, negative = inhibition) at 1uM” value is on record as -54.3%.

As for `CCOC(=O)N1CCC(N2C(=O)c3ccccc3C2Nc2ccccc2)CC1` (centres unmarked), the “hERG current change (%, negative = inhibition) at 1uM” value was 6.14%.

In the case of `O=C(c1noc2c1CCCC2)N1CCN(c2ccc(F)cc2)CC1`, the “hERG current change (%, negative = inhibition) at 1uM” value is given as 20%.

For the compound `COc1ccc(OCCOC(=O)c2[nH]c(C)c(C(C)=O)c2C)cc1`, the “hERG current change (%, negative = inhibition) at 1uM” value is on record as 8.51%.

For `CC(=O)Oc1ccc(/C=C(\NC(=O)c2ccco2)C(=O)NCc2ccco2)cc1`, the “hERG current change (%, negative = inhibition) at 1uM” value is reported as -11%.

On to `COC(=O)CCNC(=O)Cc1c(C)n(C(=O)c2ccc(Cl)cc2)c2ccc(OC)cc12`, for which the “hERG current change (%, negative = inhibition) at 1uM” value is recorded as 8.1%.

Regarding `N=c1c(S(=O)(=O)c2ccccc2)cc2c(=O)n3ccccc3nc2n1CC1CCCO1` (centres unmarked), the “hERG current change (%, negative = inhibition) at 1uM” value turned out to be -17%.

As to `Cc1cc(N2CCN(c3ccc(C(F)(F)F)cc3[N+](=O)[O-])CC2)c2ccccc2n1`, the “hERG current change (%, negative = inhibition) at 1uM” value is reported as -64.2%.

In the case of `CC(OC(=O)CCC(=O)c1ccccc1)C(=O)Nc1ccc(F)cc1` (centres unmarked), the “hERG current change (%, negative = inhibition) at 1uM” value is recorded as -299%.

On to `Cc1ccc2nc3c(cc2c1)c(NC(=O)C(C)(C)C)nn3CC(C)C`, for which the “hERG current change (%, negative = inhibition) at 1uM” value is reported as 7.75%.

Regarding `O=C(COc1ccc(Cl)cc1Cl)Nc1nc2n(n1)C(c1ccccc1)CC(=O)N2` (centres unmarked), the “hERG current change (%, negative = inhibition) at 1uM” value is 1.52%.

For `CC(C)c1csc(CN2CCN(Cc3ccc(F)c(F)c3)C(CCO)C2)n1` (centres unmarked), the “hERG current change (%, negative = inhibition) at 1uM” value is on record as 2.23%.

Consider `Cc1ccc(Cl)cc1NC(=O)CCS(=O)(=O)c1cccc2nonc12`, for which the “hERG current change (%, negative = inhibition) at 1uM” value was 10.8%.

Turning to `CCN1CCN(c2nc(-c3ccccc3Cl)nc3ccccc23)CC1.Cl`, the “hERG current change (%, negative = inhibition) at 1uM” value is listed as -39.1%.

With `Cc1ccccc1C(=O)Nc1c(C(=O)N(CCN(C)C)Cc2ccco2)oc2ccccc12`, the “hERG current change (%, negative = inhibition) at 1uM” value is -81.1%.

As to `N#Cc1cccc(Nc2c3c(nc4ccccc24)CCC3)c1`, the “hERG current change (%, negative = inhibition) at 1uM” value was -18%.

Consider `Cc1cccn2c(=O)c3cc(C(N)=S)c(=N)n(CCCOC(C)C)c3nc12`, for which the “hERG current change (%, negative = inhibition) at 1uM” value is -77.8%.

As for `NC(=O)c1ncn([C@@H]2O[C@H](CO)[C@@H](O)[C@H]2O)n1`, the “hERG current change (%, negative = inhibition) at 1uM” value is given as 25.8%.

On to `O=C(CN1C(=O)/C(=C\c2ccccc2Cl)Oc2ccccc21)NCc1cccnc1`, for which the “hERG current change (%, negative = inhibition) at 1uM” value stood at 5.85%.

For the compound `COc1ccc(NC(C)=[N+](C)CCNS(=O)(=O)c2ccc(Cl)cc2)cc1.[I-]`, the “hERG current change (%, negative = inhibition) at 1uM” value is -59.5%.

As to `CCCSc1nc(C)c(C(C)=O)cc1C#N`, the “hERG current change (%, negative = inhibition) at 1uM” value is given as 7.88%.

In the case of `CCN1C(=O)/C(=C\N2CCN(c3cccc(Cl)c3)CC2)SC1=S`, the “hERG current change (%, negative = inhibition) at 1uM” value was found to be 6.97%.

Regarding `Cn1c(=O)c2c(nc(N3CCOCC3)n2C)n(C)c1=O`, the “hERG current change (%, negative = inhibition) at 1uM” value is given as -1.83%.

With `OCC1(Cc2cccc(F)c2)CCN(Cc2cccc3nccnc23)CC1`, the “hERG current change (%, negative = inhibition) at 1uM” value was -19.8%.

Turning to `COc1cc(Cl)c(CN2CCC(CO)(CCOc3ccccc3)CC2)cc1OC`, the “hERG current change (%, negative = inhibition) at 1uM” value is -85.1%.

In the case of `COCCn1c(SCC(=O)c2c(N)n(C3CC3)c(=O)[nH]c2=O)nnc1-c1ccc(Cl)cc1`, the “hERG current change (%, negative = inhibition) at 1uM” value is reported as 13.5%.

In the case of `O=C(NC1CCCCCC1)c1cc2c(=O)n3ccccc3nc2s1`, the “hERG current change (%, negative = inhibition) at 1uM” value was determined as 8.59%.

Turning to `COc1ccc2[nH]c(C)c(CCN(Cc3cccs3)C(=S)Nc3ccccc3)c2c1`, the “hERG current change (%, negative = inhibition) at 1uM” value was 6.37%.

Turning to `Cl.O=C(COc1ccc(Br)cc1CNCCc1ccccc1)NCc1ccccc1`, the “hERG current change (%, negative = inhibition) at 1uM” value is reported as -11.5%.

In the case of `Cc1ccc(-c2nc(CN3CCCC(C(=O)N4CCOCC4)C3)c(C)o2)cc1` (centres unmarked), the “hERG current change (%, negative = inhibition) at 1uM” value is -9.44%.

On to `Cc1ccc(C(=O)Oc2cc(C)n(C)c(=O)c2)cc1`, for which the “hERG current change (%, negative = inhibition) at 1uM” value is listed as 5.86%.

For the compound `OCCC1CN(Cc2cccc3c2OCO3)CCN1Cc1ccccc1` (centres unmarked), the “hERG current change (%, negative = inhibition) at 1uM” value is reported as 7.11%.

Turning to `O=C(Cn1cc2c(n1)CCCC2)N1CCCC1`, the “hERG current change (%, negative = inhibition) at 1uM” value is 8.36%.

Turning to `COc1ccc2occ(C(=O)c3coc4ccc(O)c(CN(C)C)c34)c2c1.Cl`, the “hERG current change (%, negative = inhibition) at 1uM” value is -29.5%.

On to `CC1CN(C)C(C)C/C1=N/Oc1ccccc1[N+](=O)[O-].Cl` (centres unmarked), for which the “hERG current change (%, negative = inhibition) at 1uM” value was 2.66%.

Turning to `O=C(NC(=S)Nc1ccccc1Br)c1ccc2c(c1)OCO2`, the “hERG current change (%, negative = inhibition) at 1uM” value was -67.9%.

On to `CCOC(=O)c1c(C)[nH]c(C)c1S(=O)(=O)NCC1CCN(Cc2ccccc2F)CC1`, for which the “hERG current change (%, negative = inhibition) at 1uM” value was 8.12%.

For the compound `OCCC1CN(Cc2cccn2-c2ncccn2)CCN1C1CCCC1` (centres unmarked), the “hERG current change (%, negative = inhibition) at 1uM” value is reported as 0.978%.

In the case of `O=C(NCc1ccccc1)c1cccc(S(=O)(=O)NCc2ccccc2)c1`, the “hERG current change (%, negative = inhibition) at 1uM” value is given as 6.18%.

As to `CC(C)(Oc1ccc(Cl)cc1)C(=O)N1CCN(c2ccccn2)CC1`, the “hERG current change (%, negative = inhibition) at 1uM” value amounted to -1.81%.

For the compound `O=C(CSc1ccc2nnc(-c3cccnc3)n2n1)NCc1ccc2c(c1)OCO2`, the “hERG current change (%, negative = inhibition) at 1uM” value was 4.47%.

`COc1ccc(OCc2n(CC(=O)OC3CC(C)CCC3C(C)C)c3ccccc3[n+]2C)cc1.[Cl-]` (centres unmarked): the “hERG current change (%, negative = inhibition) at 1uM” value is listed as -45.5%.

For `COc1ccc(CCn2c(=N)c(C(=O)NCC3CCCO3)cc3c(=O)n4ccccc4nc32)cc1` (centres unmarked), the “hERG current change (%, negative = inhibition) at 1uM” value was -84.4%.

Turning to `C/C(=N/NC(=O)Cc1ccccc1)c1ccc(C)s1`, the “hERG current change (%, negative = inhibition) at 1uM” value is listed as 11.5%.

With `CCOC(=O)c1c(NC(=S)Nc2ccc(F)cc2)sc2c1CCC2`, the “hERG current change (%, negative = inhibition) at 1uM” value is given as -21.8%.

Turning to `O=C(NCC1CCCN(Cc2cccc(C(F)(F)F)c2)C1)c1ccc(F)cc1` (centres unmarked), the “hERG current change (%, negative = inhibition) at 1uM” value was found to be -5.71%.

For `CN(Cc1ccc(F)cc1)C(=O)c1ccc(NC(=O)CC2SC(N3CCCC3)=NC2=O)cc1` (centres unmarked), the “hERG current change (%, negative = inhibition) at 1uM” value worked out at 8.82%.

As for `CC(C)=CCc1c(O)cc2c(c1O)C(=O)CC(c1ccccc1)O2` (centres unmarked), the “hERG current change (%, negative = inhibition) at 1uM” value worked out at 12.9%.

In the case of `COc1ccc(/C=C2\CCCC3C2=NN(C(=O)CSc2ncn[nH]2)C3c2ccc(OC)cc2)cc1` (centres unmarked), the “hERG current change (%, negative = inhibition) at 1uM” value is 16.5%.

As to `CCOC(=O)NNC(=O)CCn1c2c(c3ccccc31)CCCC2`, the “hERG current change (%, negative = inhibition) at 1uM” value is reported as 6.89%.

In the case of `Cc1ccc(OCC(O)Cn2c3ccccc3c3ccccc32)cc1` (centres unmarked), the “hERG current change (%, negative = inhibition) at 1uM” value stood at 16.8%.

As to `Cc1ccc(NCc2nnc(SCC(=O)NCc3ccco3)n2CC2CCCO2)cc1Cl` (centres unmarked), the “hERG current change (%, negative = inhibition) at 1uM” value came to -5.15%.

Regarding `Cc1nnc(NC(=O)CN2C(=O)c3ccccc3S2(=O)=O)s1`, the “hERG current change (%, negative = inhibition) at 1uM” value is reported as 7.28%.

As to `Cc1ccc(OCCNS(=O)(=O)c2ccc(N3CCCC3=O)cc2)cc1`, the “hERG current change (%, negative = inhibition) at 1uM” value was 7.63%.

Regarding `COc1ccc(CC2(CO)CCN(Cc3ccc(OC(F)(F)F)cc3)CC2)cc1`, the “hERG current change (%, negative = inhibition) at 1uM” value is reported as -57.5%.
